Screens as filed in PubChem BioAssay.
Sampled rows, rich in hits. Any-hit rate of the full collection: about 3.5%.
GPR151 ag: activators of human GPR151, primary screen, cell-based, PathHunter beta-arrestin, luminescence; PathHunter beta-arrestin GPR151 cells; G-protein coupled receptor 151 (Homo sapiens), Q8TDV0; AID 1508602, 2020; actives 1% (n = 650,000); activation, % at 11.2 µM; in the data active = activation above about 4.9%;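 also: 0% = median of compound wells and 100% = cells with positive control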
TEAD-YAP block: TEAD-YAP interaction inhibition, primary screen, TEAD-YAP interaction inhibitor project, luminescence, HEK-TIYL cells. TEAD-Gal4/YAP UAS-luciferase luminescence. inhibition, % at 9.12 µM. actives 1.4% (n = 640,000). AID 1259422, 2018; in the data active = inhibition above about 32%;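 also: 0% = median of test compound wells and 100% = reference inhibitor wells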
MITF inh: MITF inhibitors, primary screen, biochemical, AlphaScreen, human; AlphaScreen MITF homodimerization, bead proximity signal; actives 0.91% (n = 650,000); Microphthalmia-associated transcription factor (Homo sapiens), O75030; inhibition, % at 2.6 µM; in the data active = inhibition above about 50%;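 also: 0% = vehicle wells with protein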
FBW7 act: FBW7 E3 ligase activators, primary screen, biochemical, AlphaScreen, human; F-box/WD repeat-containing protein 7 (Homo sapiens), Q969H0; AlphaScreen FBW7–phospho-cyclin E peptide binding, activator screen; AID 1259310, 2017; actives 0.13% (n = 650,000); normalized activity (activation), % at 26.1 µM; in the data active = normalized activity above about 1.9%;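 also: purified mutant Fbw7 with reduced substrate affinity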
GPR151 confirm: GPR151 activators, triplicate retest, confirmation, cell-based, PathHunter beta-arrestin, luminescence. shares compounds with GPR151 ag. GPR151 PathHunter beta-arrestin cells, 90 min; % of EA-reagent control over plate median. activation, % at 11.2 µM. 6,700 tested, under 10 active;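 active = mean percent activation across replicates above the confirmation screen cutoff of 4.91%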
GPR119 counter: GPR119 activators in beta-arrestin cells, counter-screen for GPR151 activator project, cell-based, PathHunter beta-arrestin, luminescence, triplicate; activation, % at 11.2 µM; shares compounds with GPR151 ag; 90 min; 0 = compound-well median, 100 = enzyme-acceptor control; actives 0.3% (n = 6,700);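 active = mean percent activation in the counterscreen above 29.09%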;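 also: counterscreen on off-target GPR119 to flag nonselective hits from the GPR151 activator screen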
Target sequence (Q8TDV5 whole entry, looked up): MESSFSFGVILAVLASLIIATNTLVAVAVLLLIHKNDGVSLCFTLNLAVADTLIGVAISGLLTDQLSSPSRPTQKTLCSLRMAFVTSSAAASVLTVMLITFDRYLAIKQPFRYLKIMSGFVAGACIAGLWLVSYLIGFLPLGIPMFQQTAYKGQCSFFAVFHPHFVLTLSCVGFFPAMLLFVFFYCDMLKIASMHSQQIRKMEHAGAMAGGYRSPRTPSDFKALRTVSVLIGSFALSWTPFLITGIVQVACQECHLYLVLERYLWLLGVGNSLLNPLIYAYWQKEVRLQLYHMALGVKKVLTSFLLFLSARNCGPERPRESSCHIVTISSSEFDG
An asterisk follows results filed as active; ! = not confirmed by another sample.

What do the screens show for `COC(=O)c1sc(NC(=O)c2cc(-c3ccccc3)nc3ccccc23)c(C(N)=O)c1C`?
GPR151 ag: -0.3; TEAD-YAP block: -2.4; MITF inh: 5.1; FBW7 act: 1.3

How did O=C(CCc1nnc2n(Cc3ccc(F)cc3)c(=O)c3ccccc3n12)Nc1ccccc1 do in these assays?
GPR151 ag: -0.8; TEAD-YAP block: -3.3; MITF inh: 3.6; FBW7 act: 0.1

What do the screens show for `C=CCNc1nc(Nc2ccc(I)cc2)nc(N2CCOCC2)n1`?
GPR151 ag: 0.1; TEAD-YAP block: -22.1; MITF inh: -7.1; FBW7 act: 0.0

How did O=C(CCCn1cnc(-c2ccccc2)cc1=O)NCCc1csc(-c2ccccc2)n1 do in these assays?
GPR151 ag: 9.2*; TEAD-YAP block: 17.6; MITF inh: 6.2; FBW7 act: -0.1; GPR151 confirm: 0.7; GPR119 counter: 6.2

How did O=C1N(Cc2cccnc2)C[C@@H]2C[C@@H](c3cccn3-c3ncccn3)N3CCC[C@@]123 do in these assays?
GPR151 ag: 19.7*; TEAD-YAP block: 6.8; MITF inh: 6.9; FBW7 act: 0.1; GPR151 confirm: 0.4; GPR119 counter: -3.6

What do the screens show for `CC(C)N(CCO)c1nc2nonc2nc1NCc1ccccc1`?
GPR151 ag: -0.1; TEAD-YAP block: -2.0; MITF inh: 3.4; FBW7 act: -0.1

How did C#CCOc1cc(OC)c(OC)c(OC)c1 do in these assays?
GPR151 ag: 5.6*; TEAD-YAP block: 2.4; MITF inh: 7.6; FBW7 act: -0.1; GPR151 confirm: -1.4; GPR119 counter: -4.8

What do the screens show for `COc1ccc(C(C)=O)cc1CSc1nc2ccccc2c(=O)n1CCc1ccc(OC)c(OC)c1`?
GPR151 ag: 6.9*; TEAD-YAP block: -4.6; MITF inh: -8.9; FBW7 act: 0.0; GPR151 confirm: 0.5; GPR119 counter: 5.7

What do the screens show for `CCOc1cc(C=C2C(=O)c3ccccc3C2=O)ccc1OC(C)=O`?
GPR151 ag: 10.2*; TEAD-YAP block: 15.1; MITF inh: 5.6; FBW7 act: -0.2; GPR151 confirm: -0.6; GPR119 counter: -15.9

How did CSc1ccccc1C(=O)N(C)Cc1ccccc1 do in these assays?
GPR151 ag: 5.8*; TEAD-YAP block: -10.2; MITF inh: 2.8; FBW7 act: 0.6; GPR151 confirm: 0.2; GPR119 counter: 9.2

Results for COCCNC(=O)[C@@H]1C[C@H](NCc2ccccc2Cl)CN1C1Cc2ccccc2C1 ?
GPR151 ag: 6.4*; TEAD-YAP block: -3.3; MITF inh: -0.9; FBW7 act: -0.1; GPR151 confirm: 0.6; GPR119 counter: 0.1

How did CC(=O)N1CC(C)C(=O)Nc2c1cc(Br)cc2[N+](=O)[O-] (configuration not stated) do in these assays?
GPR151 ag: -1.2; TEAD-YAP block: -1.7; MITF inh: -10.7; FBW7 act: -0.2

Results for CN1CCN(CC(O)COc2ccc(Br)cc2)CC1 (configuration not stated) ?
GPR151 ag: -0.1; TEAD-YAP block: -1.2; MITF inh: -6.4; FBW7 act: 0.1

How did O=C(NCc1nc(-c2ccccc2)no1)c1cc(Br)ccc1Cl do in these assays?
GPR151 ag: 5.3*; TEAD-YAP block: 7.3; MITF inh: 3.3; FBW7 act: 0.0; GPR151 confirm: 0.5; GPR119 counter: 1.2

How did Cc1nn(CC(=O)NCC#N)c(C)c1[N+](=O)[O-] do in these assays?
GPR151 ag: 5.0*; TEAD-YAP block: -3.7; MITF inh: -2.6; FBW7 act: 0.0; GPR151 confirm: -0.1; GPR119 counter: -2.8

Results for CCCNC(=O)C(=O)Nc1ccccc1CC ?
GPR151 ag: 6.7*; TEAD-YAP block: -2.5; MITF inh: -3.2; FBW7 act: 0.1; GPR151 confirm: -0.4; GPR119 counter: -5.8

What do the screens show for `CCOc1ccccc1/C=N/NC(=O)c1c(C)nnn1-c1nonc1N`?
GPR151 ag: -1.5; TEAD-YAP block: 6.9; MITF inh: 11.1; FBW7 act: 0.2

What do the screens show for `COc1cc(Nc2nc(Nc3ccccc3)nc3c2ncn3-c2ccsc2)cc(OC)c1OC`?
GPR151 ag: 0.1; TEAD-YAP block: 23.2; MITF inh: 1.5; FBW7 act: -0.2

Results for CC(=O)Nc1ccc(NC(=O)C/C(C)=N/NC(=O)C(=O)NCCO)cc1 ?
GPR151 ag: 5.8*; TEAD-YAP block: -0.9; MITF inh: -1.3; FBW7 act: 0.1; GPR151 confirm: 0.5; GPR119 counter: 6.3

Results for COc1ccc(C(=O)N2CCN(Cc3cc(OC)c(O)c(OC)c3)CC2)cc1 ?
GPR151 ag: -0.9; TEAD-YAP block: 5.4; MITF inh: 26.3; FBW7 act: -0.1

What do the screens show for `COc1ccc(C(=O)N2CCN(C)CC2)cc1[N+](=O)[O-]`?
GPR151 ag: 0.9; TEAD-YAP block: -2.8; MITF inh: 7.4; FBW7 act: 0.3

How did COc1ccc(CCn2c(SCC(=O)c3ccc(F)cc3)nc3ccccc3c2=O)cc1OC do in these assays?
GPR151 ag: 5.4*; TEAD-YAP block: -0.6; MITF inh: 0.6; FBW7 act: -0.1; GPR151 confirm: 0.6; GPR119 counter: 9.2

How did O=c1[nH]c(N/N=C/c2cc3c(cc2Br)OCO3)nc2ccccc12 do in these assays?
GPR151 ag: -0.6; TEAD-YAP block: 3.3; MITF inh: -9.7; FBW7 act: 0.0

Results for COc1ccccc1C(=O)Nc1cc2cc([N+](=O)[O-])ccc2oc1=O ?
GPR151 ag: -0.8; TEAD-YAP block: 2.1; MITF inh: 12.9; FBW7 act: 0.1

What do the screens show for `O=C(/C=C/c1ccc2ccccc2c1)OCc1ccco1`?
GPR151 ag: 0.8; TEAD-YAP block: 4.1; MITF inh: -2.3; FBW7 act: 0.0

What do the screens show for `Cc1ccc(C)c(NC(=O)CN2C(=O)C3(SCC(=O)N3c3ccc(F)c(F)c3)c3ccccc32)c1` (configuration not stated)?
GPR151 ag: -0.7; TEAD-YAP block: 1.6; MITF inh: 2.8; FBW7 act: 1.0
